# Experimental data taken from ChEMBL document CHEMBL1961873, “Compounds: GSK PKIS; Assays: Nanosyn kinase panel” (2012).
# Several values for one entry are separate records, joined by “and”; a condition that tells them apart may be missing. Equal entries are not always repeated.
# Columns and labels:
# [1] = target: Serine/threonine-protein kinase MRCK alpha (Homo sapiens) (UniProt Q5VT25); conditions: at 0.1 µM
# [2] = target: Serine/threonine-protein kinase MRCK alpha (Homo sapiens) (UniProt Q5VT25); conditions: at 1 µM
# [3] = target: Serine/threonine-protein kinase MRCK beta (Homo sapiens) (UniProt Q9Y5S2); conditions: at 0.1 µM
# [4] = target: Serine/threonine-protein kinase MRCK beta (Homo sapiens) (UniProt Q9Y5S2); conditions: at 1 µM
# [5] = target: Ribosomal protein S6 kinase alpha-5 (Homo sapiens) (UniProt O75582); conditions: at 0.1 µM
# [6] = target: Ribosomal protein S6 kinase alpha-5 (Homo sapiens) (UniProt O75582); conditions: at 1 µM
# [7] = target: Ribosomal protein S6 kinase alpha-4 (Homo sapiens) (UniProt O75676); conditions: at 0.1 µM
# [8] = target: Ribosomal protein S6 kinase alpha-4 (Homo sapiens) (UniProt O75676); conditions: at 1 µM
# [9] = target: Ribosomal protein S6 kinase beta-1 (Homo sapiens) (UniProt P23443); conditions: at 0.1 µM
# [10] = target: Ribosomal protein S6 kinase beta-1 (Homo sapiens) (UniProt P23443); conditions: at 1 µM
# [11] = target: T1, 3-phosphoinositide-dependent protein kinase 1 (Homo sapiens) (UniProt O15530); conditions: at 0.1 µM;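 note: values are mean inhibition of PDK1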
# T1 sequence (whole entry): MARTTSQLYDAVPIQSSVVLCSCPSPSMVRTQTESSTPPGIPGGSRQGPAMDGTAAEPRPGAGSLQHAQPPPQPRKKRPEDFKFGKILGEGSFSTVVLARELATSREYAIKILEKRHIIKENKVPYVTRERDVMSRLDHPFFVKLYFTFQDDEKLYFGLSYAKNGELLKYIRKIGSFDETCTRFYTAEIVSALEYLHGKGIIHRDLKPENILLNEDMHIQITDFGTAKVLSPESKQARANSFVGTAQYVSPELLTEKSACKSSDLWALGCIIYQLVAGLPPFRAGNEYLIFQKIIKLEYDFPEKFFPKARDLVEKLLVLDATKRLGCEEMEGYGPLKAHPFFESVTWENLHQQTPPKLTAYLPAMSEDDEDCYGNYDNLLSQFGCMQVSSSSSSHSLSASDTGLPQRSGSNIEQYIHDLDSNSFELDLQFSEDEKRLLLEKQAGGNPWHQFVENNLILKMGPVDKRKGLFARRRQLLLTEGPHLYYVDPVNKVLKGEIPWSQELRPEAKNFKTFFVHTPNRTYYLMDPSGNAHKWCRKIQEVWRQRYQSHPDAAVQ
# [12] = target: cAMP-dependent protein kinase catalytic subunit alpha (Homo sapiens) (UniProt P17612); conditions: at 0.1 µM
# [13] = target: cAMP-dependent protein kinase catalytic subunit alpha (Homo sapiens) (UniProt P17612); conditions: at 1 µM
# [14] = target: Protein kinase C alpha type (Homo sapiens) (UniProt P17252); conditions: at 0.1 µM
# [15] = target: Protein kinase C alpha type (Homo sapiens) (UniProt P17252); conditions: at 1 µM
# [16] = target: Protein kinase C beta type (Homo sapiens) (UniProt P05771); conditions: at 0.1 µM
# [17] = target: Protein kinase C beta type (Homo sapiens) (UniProt P05771); conditions: at 1 µM
# [18] = target: Protein kinase C eta type (Homo sapiens) (UniProt P24723); conditions: at 0.1 µM
# [19] = target: Protein kinase C eta type (Homo sapiens) (UniProt P24723); conditions: at 1 µM
# [20] = target: Protein kinase C gamma type (Homo sapiens) (UniProt P05129); conditions: at 0.1 µM;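 note: values are mean percent inhibition of PKC gamma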
# Chain of Ribosomal protein S6 kinase alpha-4 (Homo sapiens) (O75676 whole entry, looked up): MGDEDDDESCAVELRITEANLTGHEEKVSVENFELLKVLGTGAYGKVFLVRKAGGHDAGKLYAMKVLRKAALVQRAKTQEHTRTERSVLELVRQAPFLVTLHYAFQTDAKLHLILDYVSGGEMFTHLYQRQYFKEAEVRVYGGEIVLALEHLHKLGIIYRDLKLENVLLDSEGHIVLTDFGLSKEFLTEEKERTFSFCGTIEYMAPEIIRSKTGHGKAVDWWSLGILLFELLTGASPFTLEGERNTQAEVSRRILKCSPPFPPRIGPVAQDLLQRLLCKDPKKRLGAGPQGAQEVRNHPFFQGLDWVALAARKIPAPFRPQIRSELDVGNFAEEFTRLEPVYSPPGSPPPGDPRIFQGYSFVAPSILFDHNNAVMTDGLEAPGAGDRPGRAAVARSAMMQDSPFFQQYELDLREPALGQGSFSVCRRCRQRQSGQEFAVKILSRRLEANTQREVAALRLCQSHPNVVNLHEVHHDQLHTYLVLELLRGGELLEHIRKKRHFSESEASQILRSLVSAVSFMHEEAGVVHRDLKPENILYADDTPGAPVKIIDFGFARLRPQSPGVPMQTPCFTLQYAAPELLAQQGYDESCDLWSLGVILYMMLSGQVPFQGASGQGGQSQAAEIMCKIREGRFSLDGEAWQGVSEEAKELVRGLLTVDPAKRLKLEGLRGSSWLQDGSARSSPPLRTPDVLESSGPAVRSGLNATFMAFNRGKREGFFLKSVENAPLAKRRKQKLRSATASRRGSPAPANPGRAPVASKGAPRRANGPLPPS
# Chain of Protein kinase C beta type (Homo sapiens) (P05771 2-671 limits assumed): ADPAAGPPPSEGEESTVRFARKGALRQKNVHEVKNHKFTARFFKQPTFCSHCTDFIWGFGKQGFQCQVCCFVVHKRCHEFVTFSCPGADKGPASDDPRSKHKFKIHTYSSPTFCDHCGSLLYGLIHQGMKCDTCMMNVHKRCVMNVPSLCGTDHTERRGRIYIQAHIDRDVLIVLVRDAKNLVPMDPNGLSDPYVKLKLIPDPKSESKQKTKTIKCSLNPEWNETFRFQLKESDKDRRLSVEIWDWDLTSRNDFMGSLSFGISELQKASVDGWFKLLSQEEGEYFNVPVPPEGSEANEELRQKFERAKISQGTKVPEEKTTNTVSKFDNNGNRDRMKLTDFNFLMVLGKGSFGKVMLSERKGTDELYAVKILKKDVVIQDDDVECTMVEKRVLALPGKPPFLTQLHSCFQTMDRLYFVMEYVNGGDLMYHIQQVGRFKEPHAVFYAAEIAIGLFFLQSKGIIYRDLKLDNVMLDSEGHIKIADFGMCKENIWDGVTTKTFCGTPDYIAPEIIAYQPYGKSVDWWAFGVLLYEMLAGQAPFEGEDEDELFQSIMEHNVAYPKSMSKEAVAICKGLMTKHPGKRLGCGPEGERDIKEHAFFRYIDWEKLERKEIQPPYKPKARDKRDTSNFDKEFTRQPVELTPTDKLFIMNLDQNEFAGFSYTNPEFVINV
# Chain of Ribosomal protein S6 kinase alpha-5 (Homo sapiens) (O75582 whole entry, looked up): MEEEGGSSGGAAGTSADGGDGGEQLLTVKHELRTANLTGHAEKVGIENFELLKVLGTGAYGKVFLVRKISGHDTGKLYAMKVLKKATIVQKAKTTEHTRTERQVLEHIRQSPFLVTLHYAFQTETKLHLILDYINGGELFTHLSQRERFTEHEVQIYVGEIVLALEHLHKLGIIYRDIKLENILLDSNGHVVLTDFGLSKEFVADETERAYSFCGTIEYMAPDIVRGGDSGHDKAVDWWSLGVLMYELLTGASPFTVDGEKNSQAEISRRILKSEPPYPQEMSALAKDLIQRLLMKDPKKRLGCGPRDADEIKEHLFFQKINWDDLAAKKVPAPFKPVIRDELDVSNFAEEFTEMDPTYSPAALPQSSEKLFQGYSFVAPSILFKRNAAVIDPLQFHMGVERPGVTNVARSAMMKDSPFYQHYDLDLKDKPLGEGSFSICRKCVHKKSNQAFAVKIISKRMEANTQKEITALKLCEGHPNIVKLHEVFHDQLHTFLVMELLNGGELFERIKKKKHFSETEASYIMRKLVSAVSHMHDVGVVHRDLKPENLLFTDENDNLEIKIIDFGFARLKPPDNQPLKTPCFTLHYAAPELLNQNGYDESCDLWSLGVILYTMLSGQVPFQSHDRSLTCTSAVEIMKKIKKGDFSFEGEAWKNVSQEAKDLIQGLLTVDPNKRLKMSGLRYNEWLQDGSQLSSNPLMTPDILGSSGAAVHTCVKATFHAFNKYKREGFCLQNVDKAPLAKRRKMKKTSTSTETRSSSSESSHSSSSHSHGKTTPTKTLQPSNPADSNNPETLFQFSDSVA
# Chain of Serine/threonine-protein kinase MRCK alpha (Homo sapiens) (Q5VT25 whole entry): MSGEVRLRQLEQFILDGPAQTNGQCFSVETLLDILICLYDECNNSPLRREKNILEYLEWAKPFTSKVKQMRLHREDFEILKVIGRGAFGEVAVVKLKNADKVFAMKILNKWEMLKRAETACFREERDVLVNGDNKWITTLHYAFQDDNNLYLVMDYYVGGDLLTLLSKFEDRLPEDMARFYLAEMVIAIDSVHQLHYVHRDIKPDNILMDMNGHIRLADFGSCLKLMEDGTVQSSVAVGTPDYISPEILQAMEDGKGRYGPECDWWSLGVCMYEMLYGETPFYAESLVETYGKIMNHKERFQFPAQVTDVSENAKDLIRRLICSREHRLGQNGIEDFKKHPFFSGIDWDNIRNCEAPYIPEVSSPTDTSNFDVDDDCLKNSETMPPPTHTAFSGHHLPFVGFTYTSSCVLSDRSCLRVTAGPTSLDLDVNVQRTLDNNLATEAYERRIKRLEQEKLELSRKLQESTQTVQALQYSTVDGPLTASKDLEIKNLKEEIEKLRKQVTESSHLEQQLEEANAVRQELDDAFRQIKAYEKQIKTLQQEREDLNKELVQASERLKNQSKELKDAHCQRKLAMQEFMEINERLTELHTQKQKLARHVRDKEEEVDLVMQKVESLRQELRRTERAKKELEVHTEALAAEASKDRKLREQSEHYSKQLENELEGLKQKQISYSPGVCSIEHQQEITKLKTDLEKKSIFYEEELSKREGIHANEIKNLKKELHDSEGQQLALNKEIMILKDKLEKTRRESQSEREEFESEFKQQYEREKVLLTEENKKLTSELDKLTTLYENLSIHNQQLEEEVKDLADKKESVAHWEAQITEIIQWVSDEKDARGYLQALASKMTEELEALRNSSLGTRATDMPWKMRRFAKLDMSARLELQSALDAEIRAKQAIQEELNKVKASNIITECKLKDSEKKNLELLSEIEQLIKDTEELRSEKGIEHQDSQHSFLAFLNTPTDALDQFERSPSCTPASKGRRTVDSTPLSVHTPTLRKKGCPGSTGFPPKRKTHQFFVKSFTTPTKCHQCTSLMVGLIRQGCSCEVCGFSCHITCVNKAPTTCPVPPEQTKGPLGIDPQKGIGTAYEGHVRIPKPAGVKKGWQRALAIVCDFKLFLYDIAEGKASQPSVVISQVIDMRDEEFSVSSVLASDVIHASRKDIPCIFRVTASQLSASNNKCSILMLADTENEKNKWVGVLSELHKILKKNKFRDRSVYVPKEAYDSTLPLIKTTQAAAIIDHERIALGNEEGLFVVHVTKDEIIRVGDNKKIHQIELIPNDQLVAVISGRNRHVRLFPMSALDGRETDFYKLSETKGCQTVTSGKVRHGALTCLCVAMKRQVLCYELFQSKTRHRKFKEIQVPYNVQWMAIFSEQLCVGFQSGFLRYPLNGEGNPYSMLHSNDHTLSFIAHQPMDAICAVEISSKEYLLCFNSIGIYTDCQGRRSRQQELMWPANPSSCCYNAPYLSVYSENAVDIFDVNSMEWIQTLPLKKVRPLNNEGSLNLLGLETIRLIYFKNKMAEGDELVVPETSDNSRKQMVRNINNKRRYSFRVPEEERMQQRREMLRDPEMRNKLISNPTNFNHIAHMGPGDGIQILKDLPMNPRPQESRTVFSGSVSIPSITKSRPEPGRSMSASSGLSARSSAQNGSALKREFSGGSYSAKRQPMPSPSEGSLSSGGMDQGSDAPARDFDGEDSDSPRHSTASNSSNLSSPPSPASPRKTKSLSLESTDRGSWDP
Compound,inhibition [1],inhibition [2],inhibition [3],inhibition [4],inhibition [5],inhibition [6],inhibition [7],inhibition [8],inhibition [9],inhibition [10],inhibition [11],inhibition [12],inhibition [13],inhibition [14],inhibition [15],inhibition [16],inhibition [17],inhibition [18],inhibition [19],inhibition [20]
Fc1ccc(Nc2nccc(-c3c(-c4ccc(C(F)(F)F)cc4)nn4ncccc34)n2)cc1F,-0.28%,-1.12%,-0.35%,1.04%,2.66%,2.7%,-0.61%,2%,1.31%,0.33%,3.96%,1.44%,1.2%,1.5%,2.09%,-0.08%,-1.29%,0.94%,1.72%,1.67%
Cc1nnc(-c2cccc(-c3ccc(C(=O)NCC4CC4)cc3)c2)o1,-0.4%,2.11%,-0.19%,-0.8%,4.52%,3.95%,3.13%,3.75%,1.6%,3.46%,2.18%,1.83%,2.07%,0.65%,1.45%,2.27%,3.52%,3.46%,6.75%,1.76%
Cc1c2ccc(N(C)c3ccnc(Nc4cccc(S(N)(=O)=O)c4)n3)cc2nn1C,-0.27%,0.18%,0.8%,0.18%,2.9%,1.29%,2.14%,5.76%,2.59%,2.64%,1.36%,-2.27%,-0.54%,-2.47%,-0.96%,0.1%,-0.52%,4.05%,1.15%,1.65%
COc1ccc(Nc2ncc(-c3ccccc3)o2)cc1OC,0.45%,2.02%,0.74%,1.74%,0.37%,1.73%,1.03%,4.59%,1.51%,2.28%,2.22%,0.2%,1.87%,1.08%,4.51%,-0.02%,3.24%,0.42%,-1.25%,0.58%
Nc1nccc(-c2c(-c3ccc(F)cc3)ncn2C2CCNCC2)n1,0.35% and 0.18%,2.58% and 5.06%,0.52% and 1.07%,1.72% and 3.43%,-2.32% and -0.28%,-1.5% and 1.46%,-1.86% and 0.59%,-1.17% and 2.2%,-1.49% and 0.02%,-0.77% and 0.22%,-3.23% and 1.39%,-0.37% and 3.2%,20.2% and 30.2%,1.33% and 2.68%,21.7% and 29%,1.41% and 3.25%,17.9% and 21.4%,-2.01% and 0.32%,0.29% and 1.78%,-1.71% and 0.92%
Cc1cc(O)cc(C)c1/C=C/c1cncc(C(=O)OC(C)(C)C)c1,0.35%,1.93%,1.45%,2.65%,1.89%,3.7%,1.86%,3.1%,0.44%,0.31%,1.42%,1.82%,3.63%,0.14%,0.77%,0.46%,-1.03%,-1.29%,3.71%,3.91%
N#Cc1ccc2c(-c3ccnc(NC4CC4)n3)c(-c3ccc(F)cc3)nn2c1,0.79%,0.87%,0.13%,0.52%,0.77%,-0.33%,0.92%,-0.56%,0.06%,-0.85%,0.01%,1.59%,0.4%,0.15%,1.24%,-1.19%,-0.72%,2.95%,0.36%,1.4%
COc1ccccc1-c1cc(/C=C2\C(=O)Nc3ncc(Br)cc32)cc(Br)c1O,-0.66%,-2.56%,-0.06%,-0.72%,3.42%,1.75%,1.76%,6.3%,2.51%,2.75%,2.09%,1.83%,1.05%,0.82%,1.73%,-0.31%,0.26%,2.06%,1.62%,-0.61%
CC(C)c1ccc(-c2cc(-c3c[nH]nc3-c3ccccn3)ccn2)cc1,-0.14%,-0.28%,-0.59%,2.06%,1.59%,1.63%,1.53%,2.87%,0.17%,-0.41%,1.17%,1.32%,2.36%,0.02%,1.23%,2.16%,3.68%,1.36%,0.07%,-1.26%
CS(=O)(=O)CCNCc1ccc(-c2ccc3ncnc(Nc4ccc(OCc5cccc(C(F)(F)F)c5)cc4)c3c2)o1,1.26%,5.01%,0.69%,2%,4.18%,3.88%,1.66%,2.03%,1.39%,3.25%,0.06%,1.97%,4.62%,1.05%,2.11%,1.32%,0.08%,6.28%,4.9%,2.65%
O=C(O[C@H]1CN[C@H](C#Cc2cc3ncnc(Nc4ccc5c(cnn5Cc5ccccc5)c4)c3s2)C1)N1CCOCC1,0.53%,-6.83%,-0.65%,-2.08%,-1.78%,-2.26%,0.14%,-0.97%,-0.07%,-1.65%,-1.36%,0.31%,1.15%,0.54%,-0.04%,-0.18%,-6.28%,-1.67%,-2.51%,1.56%
CNC(=O)c1sc(-n2cnc3cc(OC)c(OC)cc32)cc1OCc1ccccc1C(F)(F)F,-1.57%,2.7%,0.75%,-0.54%,1.63%,-0.43%,3.06%,2.24%,1.25%,0.64%,1.81%,2.01%,2.29%,0.09%,0.93%,1.29%,-0.63%,3.69%,1.55%,5.06%
